Experimental data: PubChem BioAssay AID1508600 (Functional Genomics Laboratory (NCATS/FGL), 2020)
Among all 53,000 sequences or so, about 3,700 (7%) were called active. Only a selection was taken, and actives are over-represented in it overall. Values without a mark were called inactive.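 Rule for the calls: active = gene knockdowns whose robust z-score for IL-1 alpha signal is at least 2 or at most -2, so actives lie on both sides; inactive = the rest.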

Test: Components of the Cytosolic LPS Sensing Pathway: Gene Identification via Genome-wide siRNA Screen;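 note: robust z of the log signal after scaling to non-targeting control siRNA wells of the plate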
Conditions: RAW264.7 macrophages, IL-1a HTRF, actives lie on both sides, screened at 100 nM (by protocol), cells primed 5 h with Pam3CSK4 first
In short: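 Mouse macrophage line RAW264.7 is transfected with siRNA (100 nM final), grown 48h, primed with TLR ligand Pam3CSK4 5 h and given intracellular LipidA 24 h. IL-1a in supernatant is read by HTRF and viability by luminescence.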

Row | Sequence | z-score
1 | GGUAAUUUAAUGACACAUGTT against A130079P16Rik | 2.35 (active)
2 | GGUAGAAUUGUGAUCUCAGTT against Bco2 | -0.411
3 | GGAACAAGGAUGUAAAAUUTT against Olfr1090 | -0.751
4 | GGAAAACCAGCUAAUUAUCTT against Ptger3 | -0.23
5 | GGAGAAGCAAACUGCACCUTT against Cacng6 | 1.08
6 | GGAAUAUGACUUCAAGAUGTT against Lmnb2 | 4.28 (active)
7 | GGGCAAAAGUACUUUGACUTT against Ensa | 2.2 (active)
8 | GCCUGACAUUGGGACAAAGTT against Trim34a | 0.179
9 | GGUGGAAUUCAUUUUGACATT against Dnajb6 | -0.42
10 | CCCGGACCUUGAAUAAGCATT against Piwil4 | -1.06
11 | GGGUGGUGUUCCAUGACAGTT against Ubp1 | -1.82
12 | GUGCAAACGGCAAACAUUCTT against 1700001G17Rik | 1.89
13 | GCCACCUCCUACCAAAUGUTT against Sprr4 | -1
14 | CGAAAAUAUGGAUACUACUTT against Ippk | 0.732
15 | GGAAUGGACAAAAUGAUUCTT against Cct4 | 1.53
16 | GGACGUAGAAGUUUGGGAGTT against Nupl2 | 1.39
17 | GCCUGGAUUAUAGGAUCACTT against Tmem208 | -1.45
18 | GCGGGAAUGAAGAAACACGTT against Eea1 | 0.801
19 | GCAAAUUCACCGGAAAAUGTT against Sorbs3 | 1.04
20 | GGAAGGCCGCAUACUGAUGTT against Scgn | -0.218
21 | CGAGGAUUUCUGUUACUUATT against Lyst | 1.19
22 | GGCUCUGCUAUUUCUCCUGTT against Olfr17 | -1.16
23 | GGUCACCACACGAUCUACATT against Slc4a4 | 3.14 (active)
24 | GGAUAUACAUGGUCUGUUUTT against Naip5 | 0.318
25 | GGGUUUCCUACAGAGUACCTT against Amer3 | -0.845
26 | GCUGCUCAGUUUCUUCCAATT against H4c9 | 2.08 (active)
27 | GGGAAACGUGAAUUAGUAATT against 1110051M20Rik | -1.23

Row | Sequence | z-score
28 | GGAGAAGAAAGAAAAGCUUTT against Nusap1 | -1.74
29 | CCAUACACAUGUAAUUCUCTT against Zmat3 | -0.159
30 | GGGAGAUAUCUUCUCAGUATT against Psmb11 | 1.5
31 | GGAGAAAGCCUUCCUUAGUTT against Trpc5 | -0.115
32 | GGAAUACAUAGCACACGGUTT against Apba2 | 1.06
33 | GGUGCAGAGCUUGAGAUGATT against Anks3 | -0.729
34 | GGAUAGAAAACAGUAUCUGTT against Fggy | 1.07
35 | GGCAAAUGUGGCCGUGUUUTT against Ccne1 | 0.175
36 | CCAUCGUAUUUAACCACAUTT against Dtymk | 0.206
37 | GGUCAGGUUGAGGACAUAATT against Vwa1 | 1.28
38 | GCACUCAAGACCUGUAUGATT against Cldn18 | 0.627
39 | UCACCAUCUUGAAGAUUCGTT against Olfr486 | -0.792
40 | GGUUCCUUUAACUUUGGUUTT against A730089K16Rik | 2.18 (active)
41 | CCUAUCUUGUCCGGUUUACTT against Cyb5rl | 3.99 (active)
42 | GGGAAUAGUUUAUAUGGACTT against Ccl20 | 0.315
43 | GGUGAGUGAUCUUCAGAACTT against Snx13 | 0.311
44 | CGAAUGAGAUUUUCACUCUTT against Tek | 1.07
45 | GGUAACUGGGAAUUGUGUUTT against Vti1a | 0.812
46 | GGACCGCGUUCAAGAAGAATT against Cyp2c37 | 2.17 (active)
47 | GGAUGUUCUUGCUCAUGUGTT against Fam149b | 0.605
48 | GGCUAUACCUUGGUAGAUATT against Parvg | -1.19
49 | CGAAUGAAAGAAUACCGUGTT against Dnajc6 | 0.0901
50 | GGCACAGAUUGUGGUGAAGTT against Ccdc43 | -0.518
51 | CCAAUCGGUGAUCAAGAAATT against Tfap2e | -0.525
52 | GCCUGUGAUCUUUUGUAUCTT against Olfr835 | -0.726
53 | GGCUUUAGAGAAAGAAGUATT against Med4 | 1
54 | GGUUCAUGGGUUUUAAGUGTT against Eif1 | 2.25 (active)
